# Source: PubChem BioAssay AID1159580 (chemical genetic matrix, 2015)
# Several values for one entry are separate records, joined by “and”; a condition that tells them apart may be missing. Identical values can stand only once. The campaign covered roughly 5,500 compounds. About 2,000 (36%) were called active. Not shown: some 18% with an inconclusive outcome. The list shows a part of the results. Unmarked numbers belong to inactive results. No stated cut-off is given here; in the data, active means normalized growth mostly below about 0.91 (no sharp cut-off); inconclusive means no clear call, values can overlap the other calls; inactive means mostly above about 0.92.
# Experiment: chemical genetic growth profiling, strain panel (AID 1159580);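 further: tested at 20 µM; growth read once vehicle control cultures reached saturation at 30 °C; 1 = growth at the plate median or of vehicle wells; lower values mean less growth of the strain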
# Conditions: S. cerevisiae deletion strains, growth OD
smiles,measurement,setting,value
COC1=CC(=O)C=C(OC)C1=O,normalized growth,"locus YAL021C, strain ccr4, hits give low values",1.03
same,normalized growth,"locus YAL026C, strain drs2, hits give low values",0.978
same,normalized growth,"locus YAL030W, strain snc1, hits give low values",0.991
same,normalized growth,"locus YBL061C, strain skt5, hits give low values",0.998
same,normalized growth,"locus YBR009C, strain hhf1, hits give low values",0.98
same,normalized growth,"locus YBR021W, strain FUR4, hits give low values",1.12
same,normalized growth,"locus YBR023C, strain chs3, hits give low values",0.998
same,normalized growth,"locus YBR171W, strain sec66, hits give low values",1.01
same,normalized growth,"locus YBR229C, strain ROT2, hits give low values",0.956
same,normalized growth,"locus YBR231C, strain swc5, hits give low values",0.982
same,normalized growth,"locus YBR279W, strain paf1, hits give low values",0.992
same,normalized growth,"locus YCL011C, strain gbp2, hits give low values",1.01
same,normalized growth,"locus YCL016C, strain dcc1, hits give low values",0.997
same,normalized growth,"locus YCL029C, strain bik1, hits give low values",0.97
same,normalized growth,"locus YCL061C, strain MRC1, hits give low values",1.01
same,normalized growth,"locus YCL069W, strain vba3, hits give low values",1
same,normalized growth,"locus YCR088W, strain abp1, hits give low values",1
same,normalized growth,"locus YDL005C, strain med2, hits give low values",1.02
same,normalized growth,"locus YDL035C, strain GPR1, hits give low values",1.01
same,normalized growth,"locus YDL040C, strain nat1, hits give low values",0.992
same,normalized growth,"locus YDL074C, strain BRE1, hits give low values",1.05
same,normalized growth,"locus YDL101C, strain DUN1, hits give low values",0.975
same,normalized growth,"locus YDL134C, strain PPH21, hits give low values",0.979
same,normalized growth,"locus YDL185W, strain tfp1, hits give low values",0.964
same,normalized growth,"locus YDL192W, strain arf1, hits give low values",0.995
same,normalized growth,"locus YDR001C, strain nth1, hits give low values",1
same,normalized growth,"locus YDR069C, strain doa4, hits give low values",1
same,normalized growth,"locus YDR101C, strain arx1, hits give low values",0.984
same,normalized growth,"locus YDR137W, strain rgp1, hits give low values",0.88
same,normalized growth,"locus YDR159W, strain sac3, hits give low values",0.794 (active)
same,normalized growth,"locus YDR162C, strain NBP2, hits give low values",0.982
same,normalized growth,"locus YDR195W, strain ref2",1.18 [resistant] (active)
same,normalized growth,"locus YDR297W, strain sur2, hits give low values",0.978
same,normalized growth,"locus YDR318W, strain mcm21, hits give low values",0.998
same,normalized growth,"locus YDR334W, strain swr1, hits give low values",1.01
same,normalized growth,"locus YDR335W, strain msn5, hits give low values",1.01
same,normalized growth,"locus YDR388W, hits give low values",0.983
same,normalized growth,"locus YDR392W, strain spt3, hits give low values",0.879
same,normalized growth,"locus YDR502C, strain sam2, hits give low values",0.988
same,normalized growth,"locus YEL003W, strain gim4, hits give low values",0.992
same,normalized growth,"locus YEL037C, strain rad23, hits give low values",1.01
same,normalized growth,"locus YEL061C, strain CIN8 (second series), hits give low values",1
same,normalized growth,"locus YEL061C, strain CIN8, hits give low values",0.988
same,normalized growth,"locus YER015W, strain faa2, hits give low values",0.997
same,normalized growth,"locus YER016W, strain bim1, hits give low values",0.97
same,normalized growth,"locus YER110C, hits give low values",0.97
same,normalized growth,"locus YER111C, strain swi4, hits give low values",1.01
same,normalized growth,"locus YER155C, strain BEM2 (second series), hits give low values",1.02
same,normalized growth,"locus YER155C, strain BEM2, hits give low values",1
same,normalized growth,"locus YER167W, strain BCK2, hits give low values",1
same,normalized growth,"locus YFR010W, strain ubp6, hits give low values",1
same,normalized growth,"locus YGL078C, strain dbp3, hits give low values",0.99
same,normalized growth,"locus YGL086W, strain mad1, hits give low values",0.983
same,normalized growth,"locus YGL167C, strain pmr1, hits give low values",0.987
same,normalized growth,"locus YGL173C, strain kem1, hits give low values",1.01
same,normalized growth,"locus YGL227W, strain vid30, hits give low values",0.998
same,normalized growth,"locus YGL240W, strain doc1, hits give low values",0.914
same,normalized growth,"locus YGL248W, strain PDE1, hits give low values",0.996
same,normalized growth,"locus YGL253W, strain hxk2, hits give low values",1.01
same,normalized growth,"locus YGR135W, strain pre9, hits give low values",1
same,normalized growth,"locus YGR252W, strain gcn5, hits give low values",1.16
same,normalized growth,"locus YHR013C, strain ard1, hits give low values",1.04
same,normalized growth,"locus YHR027C, strain rpn1, hits give low values",0.995
same,normalized growth,"locus YHR030C, strain SLT2, hits give low values",0.994 and 1.02
same,normalized growth,"locus YHR079C, strain IRE1 (second series), hits give low values",0.984
same,normalized growth,"locus YHR079C, strain IRE1, hits give low values",1.01
same,normalized growth,"locus YHR094C, strain hxt1, hits give low values",0.976
same,normalized growth,"locus YHR129C, strain ARP1, hits give low values",0.997
same,normalized growth,"locus YHR142W, strain chs7, hits give low values",1.01
same,normalized growth,"locus YHR200W, strain rpn10, hits give low values",1.01
same,normalized growth,"locus YIL066C, strain RNR3, hits give low values",0.988
same,normalized growth,"locus YIL073C, strain SPO22, hits give low values",0.975
same,normalized growth,"locus YIL125W, strain kgd1, hits give low values",0.995
same,normalized growth,"locus YIR030C, strain dcg1, hits give low values",0.989
same,normalized growth,"locus YJL092W, strain hpr5, hits give low values",1
same,normalized growth,"locus YJL095W, strain BCK1 (second series), hits give low values",0.996
same,normalized growth,"locus YJL095W, strain BCK1, hits give low values",0.982 and 1.03
same,normalized growth,"locus YJL115W, strain asf1, hits give low values",1.01
same,normalized growth,"locus YJL129C, strain trk1, hits give low values",1.01
same,normalized growth,"locus YJL134W, strain LCB3, hits give low values",0.99
same,normalized growth,"locus YJL154C, strain vps35, hits give low values",1.01
same,normalized growth,"locus YJL164C, strain tpk1, hits give low values",0.999
same,normalized growth,"locus YJL166W, strain qcr8, hits give low values",0.99
same,normalized growth,"locus YJL168C, strain set2, hits give low values",0.998
same,normalized growth,"locus YJL187C, strain SWE1 (second series), hits give low values",0.987
same,normalized growth,"locus YJR043C, strain POL32, hits give low values",1
same,normalized growth,"locus YJR066W, strain TOR1, hits give low values",0.941
